Compound activity as filed in PubChem.
TWEAK Fn14 block: TWEAK-Fn14 signaling inhibition; TWEAK-stimulated Fn14 reporter cells, luciferase luminescence, 8 h; inhibition, % at 10 µM; 360,000 compounds, 2% hits; AID 1159606; in the data active = inhibition above about 50%
HIF-2a block: HIF-2a inhibition | 786-0 RCC cells HIF-2a reporter, luciferase luminescence, overnight | inhibition, % at 18.8 µM | 360,000 compounds, 0.72% hits;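 active = inhibition of the luminescence signal of 40% or more relative to plate controls, in a single-dose primary screen at 18.75 µM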
HSP90 inh: blocks HSP90-mediated luciferase refolding in reticulocyte lysate; inhibition, % at 5.6 µM; Rabbit reticulocyte lysate, luciferase refolding luminescence, 3 h; AID 1789; 290,000 compounds, 0.91% hits;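 active = inhibition above the screen-wide mean plus 3 SD, computed separately per campaign, cut at about 16% in these data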;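 note: inhibitors lower the luminescence because luciferase stays unfolded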
C8 TRAIL sens: caspase-8 TRAIL sensitization | NB7+C8 cells + TRAIL, ATPlite viability luminescence | inhibition (viability loss, TRAIL sensitization), % at 10 µM | 360,000 compounds, 1% hits;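 active = compounds causing at least 50% loss of cell viability in the single-dose screen, relative to plate controls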
TROY signal inh: TROY signaling inhibition; Q293 LMP1-TROYcd NF-kB luciferase reporter, 4 h; inhibition, % at 10 µM; 360,000 compounds, 0.98% hits; AID 1347056;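 active = compounds whose plate-normalised and pattern-corrected inhibition of the luciferase reporter signal at the single screening dose is 50% or more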
aSyn UTR inh: MLPCN primary screen, SNCA 5' untranslated region; alpha-synuclein 5'UTR reporter, inhibitor activity; inhibition, % (tested at 7.5 µM); 300,000 compounds, 0.82% hits; in the data active = inhibition above about 60%; inconclusive = no clear call, values can overlap the other calls;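 note: H4 neuroglioblastoma cells stably carrying SNCA 5'UTR luciferase fusion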
HSP90 inh confirm: confirmation of HSP90 inhibitors. shares compounds with HSP90 inh. rabbit reticulocyte lysate, luciferase refolding luminescence, 3 h. inhibition, % at 5.9 µM. 2,300 compounds, 64% hits. AID 1846; in the data active = inhibition above about 18%
FLuc counter: firefly luciferase inhibition, HSP90 counter-screen; inhibition, % at 5.9 µM; purified native firefly luciferase, luminescence; shares compounds with HSP90 inh; 2,300 compounds, 48% hits; AID 1847;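 active = inhibition above the mean inhibition of all tested sample wells plus 3 SD, cut at about 10% in these data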
Target sequence (P08659 whole entry, looked up): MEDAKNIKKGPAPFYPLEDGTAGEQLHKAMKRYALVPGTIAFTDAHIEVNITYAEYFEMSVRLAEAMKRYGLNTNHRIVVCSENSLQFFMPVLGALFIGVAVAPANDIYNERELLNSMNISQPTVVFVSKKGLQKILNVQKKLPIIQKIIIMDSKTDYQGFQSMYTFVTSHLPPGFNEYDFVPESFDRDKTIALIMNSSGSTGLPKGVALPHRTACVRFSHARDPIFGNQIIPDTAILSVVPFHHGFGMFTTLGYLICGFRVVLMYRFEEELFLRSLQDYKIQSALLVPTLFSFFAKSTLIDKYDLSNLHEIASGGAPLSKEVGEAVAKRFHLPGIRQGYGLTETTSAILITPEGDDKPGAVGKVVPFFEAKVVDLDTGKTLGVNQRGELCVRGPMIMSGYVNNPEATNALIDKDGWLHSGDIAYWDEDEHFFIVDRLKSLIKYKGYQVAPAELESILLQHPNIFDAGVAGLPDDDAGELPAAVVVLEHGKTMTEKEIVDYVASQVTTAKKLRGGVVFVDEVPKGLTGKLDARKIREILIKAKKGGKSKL
Each line names hits and unclear results; the compound was inactive in the other large screens (follow-up assays come after a bar, where shown). Shown are actives, neighbours in structure and some others; about 3.9% of the full set was active somewhere.

CC1=C(O)C(=O)C=C2C1=CC=C1C2(C)CCC2(C)C3CC(C)(C(=O)O)CCC3(C)CCC12C (stereo not drawn)	TWEAK Fn14 block 106.1, HIF-2a block 91.9, C8 TRAIL sens 88.9, TROY signal inh 89.4 (no result: HSP90 inh, aSyn UTR inh)
CCCCn1c(NC(=O)c2ccc(Br)o2)c(C(=O)OCC)c2nc3ccccc3nc21	TWEAK Fn14 block 70.5, TROY signal inh 59.2
CC(C)(C)n1cc(C(=O)c2ccc3ccccc3c2O)cn1	TWEAK Fn14 block 88.2, HSP90 inh 49.2, C8 TRAIL sens 50.3, TROY signal inh 82.9 | HSP90 inh confirm 59.8 | FLuc counter 58.0
COC1CCC(OC2CC(C3(C)CCC4(CC(O)C(C)C(C(C)/C=C(\C)C(=O)C(C)CC(C)C(=O)O)O4)O3)OC3(OC(C4OC(O)(CO)C(C)CC4C)CC3C)C2C)OC1C (stereo not drawn)	TWEAK Fn14 block 50.0, HIF-2a block 74.1, C8 TRAIL sens 81.4, TROY signal inh 55.0 (no result: HSP90 inh, aSyn UTR inh)
Cc1cccc(C)c1-n1nnnc1C(C1CC1)N1CCC2(CC1)C(=O)NCN2c1ccccc1 (stereo not drawn)	TROY signal inh 75.2 (no result: HSP90 inh, aSyn UTR inh)
O=c1c2ccccc2nc(/C=C/c2ccc(F)cc2)n1-c1ccccn1	HSP90 inh 26.4 (no result: TWEAK Fn14 block, HIF-2a block, C8 TRAIL sens, TROY signal inh) | HSP90 inh confirm inactive | FLuc counter inactive
O=c1[nH]c(O)c(N=Nc2ccc3c(c2)OCCO3)c(=O)[nH]1	TWEAK Fn14 block 90.7, HSP90 inh 73.0, TROY signal inh 87.6 | HSP90 inh confirm 70.7 | FLuc counter 70.3
CCCCn1c(NS(=O)(=O)c2ccccc2)c(C(=O)OCC)c2nc3ccccc3nc21	TWEAK Fn14 block 79.8, HSP90 inh 18.1, TROY signal inh 69.3 | HSP90 inh confirm inactive | FLuc counter inactive
COc1ccc(OCCOc2cccc(C=C3C(=O)NC(=O)NC3=O)c2)cc1	HSP90 inh 24.9 (no result: TWEAK Fn14 block, HIF-2a block, C8 TRAIL sens, TROY signal inh) | HSP90 inh confirm 44.9 | FLuc counter 30.4
CC(C)(C)n1cc(C(=O)c2ccccc2OCCCF)cn1	none
Oc1ccc(Cl)c(Cl)c1	none (no result: HSP90 inh, aSyn UTR inh)
O=C1NCN(c2ccccc2)C12CCN(C(c1nnnn1-c1ccc3c(c1)OCCO3)C1CC1)CC2 (stereo not drawn)	none (no result: HSP90 inh, aSyn UTR inh)
CN1CCN(C(=O)COc2ccc(-c3nc4ccccc4s3)cc2)CC1	TWEAK Fn14 block 52.1, HSP90 inh 47.7, C8 TRAIL sens 91.7 | HSP90 inh confirm 71.7 | FLuc counter 69.0
O=C(Cc1ccccc1)N1CCN(Cc2ccccn2)CC1	TWEAK Fn14 block 92.3
O=c1[nH]c(=S)[nH]c(O)c1N=Nc1ccc2c(c1)OCO2	none
COC(=O)C[C@]1(C(=O)OC)CN(C#N)N(c2ccc(Cl)cc2)C12c1ccccc1-c1ccccc12	TWEAK Fn14 block 95.5, HIF-2a block 85.4, HSP90 inh 32.2, C8 TRAIL sens 91.3, TROY signal inh 89.0, aSyn UTR inh 95.8 | HSP90 inh confirm 58.7 | FLuc counter inactive
CN(C)C(=O)Oc1ccc(OC(=O)N(C)C)cc1	none
COC(=O)[C@@H]1N=C(c2ccc(OC)cc2)O[C@]12C(=O)N(C)c1cccc(Cl)c12	none (no result: HSP90 inh, aSyn UTR inh)
CCN(CC)C(=O)c1ccc(NC(=O)CCCSc2ccccc2)cc1	none
Cc1ccc(C(O)(C(=O)OC(C)C)C(O)c2ccccc2)cc1 (stereo not drawn)	none (no result: TWEAK Fn14 block, HSP90 inh, TROY signal inh, aSyn UTR inh)
CCCCn1c(N)c(C(=O)NCCN2CCOCC2)c2nc3ccccc3nc21	TROY signal inh 63.8
COc1ccc(C2SCC(=O)Nc3c2c(C)nn3C2CCOC(C)(C)C2)cc1 (stereo not drawn)	HSP90 inh 19.9 | HSP90 inh confirm inactive | FLuc counter inactive
CN1OC[C@@H]2CN[C@H](c3ccc(Br)cc3)C[C@@H]21	none (no result: HSP90 inh, aSyn UTR inh)
CCc1ccc(CNCCc2c[nH]c3ccccc23)cc1	HSP90 inh 19.1 | HSP90 inh confirm inactive | FLuc counter inactive
Cc1cc2c(C(C)C)c(O)c(O)c(C=O)c2c(O)c1-c1c(C)cc2c(C(C)C)c(O)c(O)c(C=O)c2c1O	TWEAK Fn14 block 102.1, HIF-2a block 89.1, TROY signal inh 66.0 (no result: aSyn UTR inh)
C=C1C(=O)OC2CCN3CC=C(COC(=O)C(C)(O)C4(CO4)C1C)C23 (stereo not drawn)	none (no result: HSP90 inh, aSyn UTR inh)
CN(C)C(=O)Oc1ccc(OCc2nc3ccccc3[nH]2)cc1	TWEAK Fn14 block 68.4, HSP90 inh 27.3, C8 TRAIL sens 68.3 | HSP90 inh confirm 52.0 | FLuc counter 31.4
O=C(C1CCCCC1)N1Cc2ccccc2-n2nncc2C1	none (no result: HSP90 inh, aSyn UTR inh)
CC(=O)NC(C)Cc1ccccc1 (stereo not drawn)	TWEAK Fn14 block 80.9 (no result: TROY signal inh)
CCOC(=O)[C@]12Cc3c(cc(OC)c(OC)c3OC)[C@H]1N(C)C(=O)c1ccccc12	none (no result: HSP90 inh, aSyn UTR inh)
Cc1cc(Br)cn2c(CC(=O)N3CCCCC3)c(-c3ccc(F)cc3)nc12	none (no result: HSP90 inh, aSyn UTR inh)
COc1ccc2nc3c(C)n(C)ccc-3c2c1	none (no result: HSP90 inh, aSyn UTR inh)
CCOC(=O)c1c(N)n(CCN2CCCCC2)c2nc3ccccc3nc12	none
CC1C(=O)CC2(C(C)C)CC12 (stereo not drawn)	none (no result: HSP90 inh, aSyn UTR inh)
Cn1ncnc2c(=O)n(C)c(=O)nc1-2	TWEAK Fn14 block 106.1, HIF-2a block 82.2, C8 TRAIL sens 96.0, TROY signal inh 87.9, aSyn UTR inh 97.7 (no result: HSP90 inh)
C=CCn1c(O)c(/C(C)=N/N2CCN(C)CC2)c(=O)[nH]c1=O	HSP90 inh 22.0 | HSP90 inh confirm inactive | FLuc counter inactive
CN1CCN(C(=O)COc2ccc3ccccc3c2)CC1	none
Oc1cc(Cl)c(Cl)c(Cl)c1	TROY signal inh 55.2 (no result: HSP90 inh, aSyn UTR inh)
N#CC1c2ccccc2-n2nncc2CN1C(=O)c1ccccc1F (stereo not drawn)	none (no result: HSP90 inh, aSyn UTR inh)
Oc1cc(Cl)c(Cl)c(Cl)c1Cl	TROY signal inh 54.0 (no result: HSP90 inh, aSyn UTR inh)
O=c1[nH]c2c(c(=O)n1C1CCCCC1)CCC2	HSP90 inh 27.7 | HSP90 inh confirm inactive | FLuc counter inactive
Cc1cccc(C)c1-n1nnnc1C(c1ccccc1)N1CCC2(CC1)C(=O)NCN2c1ccccc1 (stereo not drawn)	none (no result: HSP90 inh, aSyn UTR inh)
COc1ccc(C(c2nnnn2C(C)(C)C)N2CCC3(CC2)C(=O)NCN3c2ccccc2)cc1 (stereo not drawn)	none (no result: HSP90 inh, aSyn UTR inh)
COCCCn1c(N)c(C(=O)Nc2ccccc2)c2nc3ccccc3nc21	none
CCN(CC)C(=O)c1ccc(NC(=O)Nc2ccccc2F)cc1	TWEAK Fn14 block 71.8, HSP90 inh 55.4, C8 TRAIL sens 62.9, TROY signal inh 76.3, aSyn UTR inh inconclusive
COc1ccc(-n2nnnc2C(c2cccc3ccccc23)N2CCC3(CC2)C(=O)NCN3c2ccccc2)cc1 (stereo not drawn)	TWEAK Fn14 block 52.7 (no result: HSP90 inh, aSyn UTR inh)
O=C(Nc1ccc(F)cc1)N1Cc2ccccc2-n2nncc2C1	none (no result: HSP90 inh, aSyn UTR inh)
CCC(c1nnnn1C1CCCCC1)N1CCC2(CC1)C(=O)NCN2c1ccccc1 (stereo not drawn)	none (no result: HSP90 inh, aSyn UTR inh)
